Reference: PubChem BioAssay
Activity calls are given as the source filed them.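 The calls were made as follows: active = mean inhibition above 46.68%, the untreated control wells mean plus 3 SD; inactive = the rest.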

molecular target: Nuclear receptor coactivator 1 (Homo sapiens) (UniProt Q15788); assay: SRC1 coactivator transcriptional activity inhibitors, confirmation, cell-based, luminescence, quadruplicate (AID 588820); details: HEK293 GAL4-SRC1 luciferase reporter, at 3.6 µM, hits give high values;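 also: 0% = DMSO wells and 100% = gossypol 36 µM treated wells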
Sequence (Q15788 whole entry, looked up, the tested form may be a part): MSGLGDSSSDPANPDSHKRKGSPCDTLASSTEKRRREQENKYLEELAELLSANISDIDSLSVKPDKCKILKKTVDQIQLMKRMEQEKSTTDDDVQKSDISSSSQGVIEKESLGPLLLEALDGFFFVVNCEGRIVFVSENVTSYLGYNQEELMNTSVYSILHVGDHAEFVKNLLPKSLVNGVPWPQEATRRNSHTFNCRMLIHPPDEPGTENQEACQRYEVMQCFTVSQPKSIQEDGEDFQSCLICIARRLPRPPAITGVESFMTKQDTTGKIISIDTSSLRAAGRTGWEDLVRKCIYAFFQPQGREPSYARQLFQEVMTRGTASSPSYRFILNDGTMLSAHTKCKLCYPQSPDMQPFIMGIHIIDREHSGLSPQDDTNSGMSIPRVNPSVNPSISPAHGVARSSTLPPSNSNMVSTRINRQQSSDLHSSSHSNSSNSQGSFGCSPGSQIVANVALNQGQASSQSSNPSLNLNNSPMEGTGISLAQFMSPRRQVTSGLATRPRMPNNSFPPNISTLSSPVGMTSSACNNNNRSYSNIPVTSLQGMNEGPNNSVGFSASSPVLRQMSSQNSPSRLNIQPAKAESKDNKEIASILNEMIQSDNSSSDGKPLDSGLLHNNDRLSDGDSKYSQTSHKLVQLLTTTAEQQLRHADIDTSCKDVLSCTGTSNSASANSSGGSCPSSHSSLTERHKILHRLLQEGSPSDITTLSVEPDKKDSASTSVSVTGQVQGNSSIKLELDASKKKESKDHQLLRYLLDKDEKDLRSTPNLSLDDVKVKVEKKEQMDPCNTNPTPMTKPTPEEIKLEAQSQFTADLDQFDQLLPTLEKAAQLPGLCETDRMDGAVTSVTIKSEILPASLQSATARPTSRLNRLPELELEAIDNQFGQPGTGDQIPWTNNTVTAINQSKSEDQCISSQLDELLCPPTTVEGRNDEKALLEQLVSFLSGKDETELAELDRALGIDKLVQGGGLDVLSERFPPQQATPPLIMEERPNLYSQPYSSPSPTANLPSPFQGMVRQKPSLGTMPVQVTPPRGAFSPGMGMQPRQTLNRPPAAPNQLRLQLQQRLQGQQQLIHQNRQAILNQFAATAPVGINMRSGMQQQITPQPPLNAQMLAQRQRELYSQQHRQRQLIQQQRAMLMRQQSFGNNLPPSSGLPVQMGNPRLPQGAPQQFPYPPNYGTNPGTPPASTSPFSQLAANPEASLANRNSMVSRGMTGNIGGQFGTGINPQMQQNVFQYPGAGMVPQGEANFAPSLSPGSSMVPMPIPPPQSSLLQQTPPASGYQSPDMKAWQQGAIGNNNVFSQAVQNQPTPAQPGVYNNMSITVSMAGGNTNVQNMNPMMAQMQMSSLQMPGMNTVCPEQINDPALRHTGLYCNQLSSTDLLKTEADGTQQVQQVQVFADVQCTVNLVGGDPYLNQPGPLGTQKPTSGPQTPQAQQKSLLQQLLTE

inhibition, inactive:
COc1ccc(CCNc2c3ccccc3nc3ccccc23)cc1OC -6.86%
Cc1oc(C(C)(C)C)cc1C(=O)N1CCN(c2ccc(C(F)(F)F)cn2)CC1 0.89%
O=C(Nc1cc(Cl)ccc1N1CCOCC1)c1ccco1 1.28%
O=C(CSc1nc(C2CC2)nc2ccccc12)Nc1cccc(O)c1 -0.77%
COc1ccc(-n2nc(C(=O)NCC(=O)Nc3cc(OC)c(OC)c(OC)c3)c3ccccc3c2=O)cc1OC -43.4%
CN(C)C(=O)c1ccc(-c2n[nH]c(=O)c3ccccc23)cc1 34.3%
Cc1ccc(S(=O)(=O)N2CCN(c3ncnc4sccc34)CC2)cc1C -1.32%
O=S(=O)(c1cccc(C(F)(F)F)c1)N1c2ccccc2-n2cccc2C1c1cccnc1 (stereo not given) 12.9%
COc1ccc(N(Cc2cc3cc(OC)ccc3[nH]c2=O)S(=O)(=O)c2ccc(NC(C)=O)cc2)cc1 -21.4%
CC(C)Cn1c(N)c(C(=O)COC(=O)CC23CC4CC(CC(C4)C2)C3)c(=O)n(C)c1=O 6.72%
CCn1c(=O)n(CC)c2cc(N3CCCC3)c(NC(=O)c3ccccc3OC)cc21 -13.7%
Cc1noc(C)c1COC(=O)CCN1c2ccccc2Sc2ccccc21 0.23%
Cc1cnccc1NC(=O)c1cccs1 -0.39%
COc1ccc2cc(/C=N/NC(=O)c3ccc(CN(c4ccc(C)c(C)c4)S(C)(=O)=O)cc3)c(Cl)nc2c1 -4.08%
CC(C)n1c(SCC(=O)Nc2nc3c(s2)CCCC3)nc2c1c(=O)n(C)c(=O)n2C 29.2%
Cc1cc([N+](=O)[O-])nn1CCCC(=O)Nc1ccc(Cl)cc1Cl -11.6%
CC1=C(C(=O)OCc2ccccc2)C(c2ccsc2)C(C#N)=C(N)O1 (stereo not given) -1.74%
O=[N+]([O-])c1ccc(CSc2ccc(S(=O)(=O)N3CCOCC3)cn2)cc1 -7.09%
COc1ccc(S(=O)(=O)N(C)c2ccc(C(=O)Nc3cccnc3)cc2)cc1OC 14.3%
CCCCCCN1C2=NCCCN2c2ccccc21 1.1%
COc1ccccc1NC(=O)Cn1c(C)cc(=O)c2cccc(OC)c21 -24.2%
Cc1ccc(S(=O)(=O)N(C)c2ccc(C(=O)N3CCN(Cc4ccc5c(c4)OCO5)CC3)cc2)cc1 9.2%
CCc1nc(Nc2ccncc2)c2oc3ccccc3c2n1 12.3%
CCN(CC(=O)Nc1c(F)cccc1F)C(=O)/C=C/c1ccc(S(=O)(=O)N2CCCCCC2)cc1 -10.1%
O=C(O)CC1S/C(=N\N=C2CCCCCC2)N(c2ccccc2)C1=O (stereo not given) -22.2%
COc1ccc(-c2cc(C(=O)NCCCN3CCOCC3)c3ccccc3n2)cc1OC -12.4%
NS(=O)(=O)c1ccc(CCNC(=O)c2ccc(C#CC3(O)CCCCC3)cc2)cc1 -44%
CN1CCN(CCC(=O)N/N=C/c2cc3c(cc2[N+](=O)[O-])OCO3)CC1 -2.3%
COc1ccc(C(O)(C(C)C)C(CN2CCOCC2)c2ccc(Cl)cc2)cc1 (stereo not given) 16.2%
COc1cc(C)c(/C=C(\C#N)C(=O)Nc2ccc(C)cc2)cc1C(C)C -24%
Cc1ccc(S(=O)(=O)CC(CN2CCCCC2)N2CCCCC2)cc1 (stereo not given) 4.8%
COc1ccc(C)cc1S(=O)(=O)N1CCCC(N2CCN(c3ccccc3)CC2)C1 (stereo not given) 2.59%
C/C(=N\N=C1\NC(=O)C(CC(=O)O)S1)c1ccccn1 (stereo not given) -1.33%
CCOc1ccc(OCCC(=O)OCC(=O)NNC(=O)c2ccccc2)cc1 -5.67%
COCCN(C(=O)C1=COCCO1)c1c(N)n(Cc2ccccc2)c(=O)[nH]c1=O -12.3%
COc1ccccc1C(c1nnnn1Cc1ccco1)N1CCN(c2cccc(C)c2C)CC1 (stereo not given) 10.7%
CCN1CCS/C1=C/C=C/C1=[N+](CC)CCS1 -22.7%
O=C(OCC(=O)N1CCN(S(=O)(=O)c2ccc(Cl)cc2)CC1)c1cccc(OC(F)F)c1 -50.5%
O=C(Nc1ccc(Oc2ccccc2)cc1)c1csc([C@@H]2O[C@H](CO)[C@@H](O)[C@H]2O)n1 -12.9%
O=C(COc1ccc([N+](=O)[O-])cc1)Nc1ccccc1C(=O)NC1CC1 2.87%
